# From PubChem BioAssay (EPA / NIEHS)
# Records with an inconclusive call do not appear. Active and inactive are the calls of the source. How the source made its calls: active means hit-call score of the fitted dose curve at least 0.9, where 1 is the maximum; inconclusive means response in the unintended direction; inactive means score below 0.9.
# Molecular target: human Phosphodiesterase 10 (PDE10), PDE10A (gene 10846) (UniProt Q9Y233)
# Assay: NVS_ENZ_hPDE10: NovaScreen (NVS) Enzymatic Assay for human Phosphodiesterase 10 (PDE10) (AID 2283195)
# Summary of the method: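 Readout is fluorescence intensity following electrophoretic mobility-shift separation, 1 h after dosing of isolated PDE10A protein. Hits meeting a preset threshold at 25 uM went to concentration series (max 50 uM), analysed relative to DMSO.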
# human Phosphodiesterase 10 (PDE10), PDE10A (gene 10846), sequence (Q9Y233 whole entry, looked up): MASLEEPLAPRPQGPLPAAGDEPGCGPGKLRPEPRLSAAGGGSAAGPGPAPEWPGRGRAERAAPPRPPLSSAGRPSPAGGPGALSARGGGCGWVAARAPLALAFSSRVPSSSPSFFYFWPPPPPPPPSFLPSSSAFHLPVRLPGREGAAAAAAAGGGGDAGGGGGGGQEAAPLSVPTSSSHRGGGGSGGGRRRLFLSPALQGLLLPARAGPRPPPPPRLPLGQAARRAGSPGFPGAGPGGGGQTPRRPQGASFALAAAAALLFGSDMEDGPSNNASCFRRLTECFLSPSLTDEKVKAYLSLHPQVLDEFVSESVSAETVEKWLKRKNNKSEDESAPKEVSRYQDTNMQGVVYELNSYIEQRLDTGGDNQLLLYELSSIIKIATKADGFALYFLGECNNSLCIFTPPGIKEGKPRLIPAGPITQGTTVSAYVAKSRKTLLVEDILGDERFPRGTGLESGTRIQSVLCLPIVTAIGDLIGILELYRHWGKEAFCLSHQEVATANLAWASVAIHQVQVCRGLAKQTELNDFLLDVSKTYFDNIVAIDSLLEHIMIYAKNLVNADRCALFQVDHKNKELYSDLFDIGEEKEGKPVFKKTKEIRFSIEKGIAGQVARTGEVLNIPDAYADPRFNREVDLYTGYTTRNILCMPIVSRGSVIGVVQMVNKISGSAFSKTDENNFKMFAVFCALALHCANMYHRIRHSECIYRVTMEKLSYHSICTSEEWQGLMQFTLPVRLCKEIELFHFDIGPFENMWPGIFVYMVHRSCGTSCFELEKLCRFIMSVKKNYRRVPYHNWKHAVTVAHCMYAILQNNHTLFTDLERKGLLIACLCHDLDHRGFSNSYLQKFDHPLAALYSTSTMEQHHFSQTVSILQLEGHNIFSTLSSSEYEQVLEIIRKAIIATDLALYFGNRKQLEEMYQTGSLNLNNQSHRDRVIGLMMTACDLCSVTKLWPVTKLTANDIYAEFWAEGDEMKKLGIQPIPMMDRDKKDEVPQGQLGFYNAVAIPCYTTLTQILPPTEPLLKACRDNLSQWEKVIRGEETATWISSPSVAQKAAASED
Structure (SMILES),outcome,AC50
C=C(C)C1CC=C(C)C(OC(C)=O)C1 (stereo not drawn),inactive,
[Cl][Sc]([Cl])[Cl],,1.67 µM (active)
CCCCCC1=CCCC1=O,inactive,
CCN(CC)c1cccc(C)c1,inactive,
O=C1CCCCCCCCCCCN1,inactive,
CCC1(C)C(=O)N(Cl)C(=O)N1Cl (stereo not drawn),,20.7 µM (active)
CC(=O)OC1CCCCC1,inactive,
CC(=O)OC(C)c1ccccc1 (stereo not drawn),inactive,
O=C1CCCCCCCCCCC1,inactive,
Cn1cccc1,,5.59 µM (active)
CC1(C)C(=O)N(CO)C(=O)N1CO,,46.5 µM (active)
C=CC(=O)O[C@H]1C[C@@H]2CC[C@@]1(C)C2(C)C,,3.57 µM (active)
CCCCOCC(C)O (stereo not drawn),inactive,

# Molecular target: human Phosphoinositide 3-kinase alpha (PI3Ka), PIK3CA (gene 5290) (UniProt P42336)
# Assay: NVS_ENZ_hPI3Ka: NovaScreen (NVS) Enzymatic Assay for human Phosphoinositide 3-kinase alpha (PI3Ka) (AID 2283196)
# Summary of the method: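 Chemicals were first screened at 25 uM in duplicate, then hits were run as concentration series up to 50 uM. Enzyme activity was measured by fluorescence after mobility-shift separation, with loss of signal relative to DMSO taken as activity.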
# human Phosphoinositide 3-kinase alpha (PI3Ka), PIK3CA (gene 5290), sequence (P42336 whole entry, looked up): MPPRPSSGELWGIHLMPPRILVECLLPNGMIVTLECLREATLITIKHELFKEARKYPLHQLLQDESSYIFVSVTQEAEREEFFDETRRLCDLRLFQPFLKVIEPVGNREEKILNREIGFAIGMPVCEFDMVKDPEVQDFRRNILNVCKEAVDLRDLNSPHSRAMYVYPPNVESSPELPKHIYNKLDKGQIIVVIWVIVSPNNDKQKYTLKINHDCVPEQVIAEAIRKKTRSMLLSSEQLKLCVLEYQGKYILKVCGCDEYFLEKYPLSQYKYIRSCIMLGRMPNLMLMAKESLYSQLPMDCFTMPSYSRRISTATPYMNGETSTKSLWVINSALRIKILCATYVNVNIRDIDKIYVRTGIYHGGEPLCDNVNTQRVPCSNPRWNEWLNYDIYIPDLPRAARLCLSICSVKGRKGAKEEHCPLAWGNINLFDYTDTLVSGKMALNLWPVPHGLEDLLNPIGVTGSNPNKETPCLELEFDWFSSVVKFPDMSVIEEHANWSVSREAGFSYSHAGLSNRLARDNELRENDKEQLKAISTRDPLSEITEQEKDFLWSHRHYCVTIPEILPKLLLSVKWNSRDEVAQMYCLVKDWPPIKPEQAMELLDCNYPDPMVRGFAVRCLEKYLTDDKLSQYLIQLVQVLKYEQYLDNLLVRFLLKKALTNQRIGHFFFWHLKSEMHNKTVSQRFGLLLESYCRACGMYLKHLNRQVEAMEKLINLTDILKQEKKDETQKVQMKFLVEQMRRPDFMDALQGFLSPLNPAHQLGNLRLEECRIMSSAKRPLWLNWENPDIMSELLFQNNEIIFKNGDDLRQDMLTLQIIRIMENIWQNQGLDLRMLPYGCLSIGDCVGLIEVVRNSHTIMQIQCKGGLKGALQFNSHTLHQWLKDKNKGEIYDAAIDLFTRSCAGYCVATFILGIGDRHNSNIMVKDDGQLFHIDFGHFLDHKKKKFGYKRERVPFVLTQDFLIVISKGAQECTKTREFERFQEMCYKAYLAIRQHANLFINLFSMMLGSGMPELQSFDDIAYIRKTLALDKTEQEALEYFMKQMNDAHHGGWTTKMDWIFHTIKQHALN
Structure (SMILES),AC50,outcome
C=C(C)C1CC=C(C)C(OC(C)=O)C1 (stereo not drawn),25 µM (active),
Oc1ccc(/C=C/c2cc(O)cc(O)c2)cc1,,inactive
CC(=O)OC(C)c1ccccc1 (stereo not drawn),,inactive
O=C1CCCCCCCCCCC1,,inactive
C=CC(=O)OCC(C)OCC(C)OCC(C)OC(=O)C=C (stereo not drawn),,inactive

# Molecular target: sheep Cyclooxygenase-1 (Cox1), PTGS1 (gene 443551) (UniProt P05979)
# Assay: NVS_ENZ_oCOX1: NovaScreen (NVS) Enzymatic Assay for sheep Cyclooxygenase-1 (Cox1) (AID 2283239);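 further: actives reduce cyclooxygenase activity so potencies are for inhibitors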
# Summary of the method: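 COX1 from ovine seminal vesicles, activity read colorimetrically about 0.66 h after dosing. Primary screen in duplicate at 25 uM; actives retested in concentration series; loss of signal fitted versus DMSO.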
# sheep Cyclooxygenase-1 (Cox1), PTGS1 (gene 443551), sequence (P05979 whole entry, looked up): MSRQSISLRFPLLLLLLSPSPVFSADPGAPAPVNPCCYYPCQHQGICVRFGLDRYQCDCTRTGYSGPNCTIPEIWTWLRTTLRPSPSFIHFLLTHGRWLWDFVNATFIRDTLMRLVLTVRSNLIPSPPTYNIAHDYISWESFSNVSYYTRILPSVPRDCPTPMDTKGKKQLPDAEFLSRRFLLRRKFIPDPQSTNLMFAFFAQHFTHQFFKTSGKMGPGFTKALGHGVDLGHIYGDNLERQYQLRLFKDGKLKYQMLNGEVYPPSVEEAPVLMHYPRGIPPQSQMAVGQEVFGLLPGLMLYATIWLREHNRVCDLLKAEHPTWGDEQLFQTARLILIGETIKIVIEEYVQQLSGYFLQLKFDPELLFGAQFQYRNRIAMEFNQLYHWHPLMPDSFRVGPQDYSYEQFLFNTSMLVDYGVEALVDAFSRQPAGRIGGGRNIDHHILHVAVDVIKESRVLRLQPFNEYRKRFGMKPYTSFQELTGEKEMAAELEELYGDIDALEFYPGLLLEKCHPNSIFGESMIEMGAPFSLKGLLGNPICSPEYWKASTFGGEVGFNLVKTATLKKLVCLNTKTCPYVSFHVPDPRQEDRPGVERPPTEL
Structure (SMILES),outcome,AC50
Nc1nc(N)nc(-c2ccccc2)n1,inactive,
CCCCCC1=CCCC1=O,,25 µM (active)
Oc1ccc(/C=C/c2cc(O)cc(O)c2)cc1,,7.5 µM (active)
CC(=O)OC(C)c1ccccc1 (stereo not drawn),inactive,
Nc1cccc(N)n1,inactive,
Oc1c(Cl)cc(Cl)c(Cl)c1Cl,inactive,
COC(OC)(C(=O)c1ccccc1)c1ccccc1,inactive,
CC1=C(O)C(=O)C(C)O1 (stereo not drawn),inactive,
CCCCCCCCCCCC(C)=O,,31.9 µM (active)
NNS(=O)(=O)c1ccc(Oc2ccc(S(=O)(=O)NN)cc2)cc1,inactive,
